Several values for one entry are separate records, joined by “and”; a condition that tells them apart may be missing. Equal entries are not always repeated. Inconclusive results are not listed. Activity calls are given as the source filed them. Unless noted, calls follow the shape of the dose curve; as a rule, active = well fitted curve in the direction sought with a large enough effect; inconclusive = small, poorly fitted or top-dose-only effect, or another doubt; inactive = no such curve, though single readings can be large; an effect the other way counts as inactive or inconclusive.
What was measured:
[1] = molecular target: Cellular tumor antigen p53 (Homo sapiens) (UniProt P04637); assay: Primary qHTS for small molecule compounds that upregulate eGFP-tagged delta133p53alpha (in N-terminal) cells. (AID 2060322); details: NCI-H358 eGFP-delta133p53alpha fluorescence, 24 h; activation: active compounds read high;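 also: series mostly up to about 56 µM; 0% = DMSO vehicle and 100% = reference activator; nearly all actives have a fitted effect of over 75% in size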
Cellular tumor antigen p53 (Homo sapiens), sequence (P04637 whole entry, looked up): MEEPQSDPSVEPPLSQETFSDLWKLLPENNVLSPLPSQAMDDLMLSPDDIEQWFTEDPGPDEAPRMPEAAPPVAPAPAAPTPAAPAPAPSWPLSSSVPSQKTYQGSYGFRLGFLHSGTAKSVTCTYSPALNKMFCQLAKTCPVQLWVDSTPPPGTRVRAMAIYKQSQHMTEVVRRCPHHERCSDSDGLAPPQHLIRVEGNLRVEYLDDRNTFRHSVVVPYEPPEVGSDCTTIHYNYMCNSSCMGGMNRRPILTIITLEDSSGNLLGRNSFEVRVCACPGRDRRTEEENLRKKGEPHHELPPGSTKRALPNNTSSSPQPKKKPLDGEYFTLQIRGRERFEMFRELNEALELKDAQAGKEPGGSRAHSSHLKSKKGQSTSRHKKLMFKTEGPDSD
How it was run: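 NCI-H358 cells pre-induced 24 h with 10 ng/ml doxycycline to express N-terminal eGFP-delta133p53alpha, then dosed 24 h at 37C without doxycycline; fixed, Hoechst-stained, GFP intensity by laser scanning cytometry, normalized to DMSO (0%) and 57.5 uM 5-azacytidine (100%).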

[2] = molecular target: Cellular tumor antigen p53 (Homo sapiens) (UniProt P04637); assay: Primary qHTS for small molecule compounds that upregulate eGFP-tagged delta133p53alpha (in C-terminal) cells. (AID 2060324);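 also: 0% = DMSO wells and 100% = 57.5 µM 5-azacytidine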
How it was run: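 In this qHTS, GFP-tagged delta133p53alpha levels are measured in fixed NCI-H358 cells after 24 h compound exposure at 37 °C. The cells are pre-induced with 100 ng/ml doxycycline, and signal is normalized to DMSO-treated wells as 0%.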

[3] = molecular target: Aldehyde dehydrogenase, mitochondrial (Homo sapiens) (UniProt P05091); assay: qHTS for Inhibitors of the Aldehyde Dehydrogenase Family (ALDH2) Validation screens (AID 2061302; active = well fitted inhibition curve with a large enough effect; title and protocol of this record describe different tests;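 also: plate controls were DMSO vehicle for no effect and maximal DPI positive control response for full effect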)
[4] = molecular target: Retinaldehyde dehydrogenase 3 (Homo sapiens) (UniProt P47895); assay: qHTS for Inhibitors of the Aldehyde Dehydrogenase Family (ALDH1A3) Validation screen (AID 2061312); also: % is scaled to controls: 0 for no effect and ±100 for the full control effect; nearly all actives have a fitted effect of over 45% in size

O=[N+]([O-])c1cccc2cn[nH]c12
inactive: activation [1] -32.7% | Potency [2] | Potency [3] | Potency [4]

C[C@H]1CC2C3CCC4=CC(=O)C=C[C@]4(C)[C@@]3(Cl)[C@@H](O)C[C@]2(C)[C@@]1(O)C(=O)CO (some centres undefined)
inactive: activation [1] -21.3% | Potency [2] | Potency [3] | Potency [4]

C=C1C[C@@]23CC[C@H]4[C@@](C)(CCC[C@@]4(C)C(=O)OC4OC(CO)C(O)C(O)C4O)[C@@H]2CC[C@]1(OC1OC(CO)C(O)C(O)C1OC1OC(CO)C(O)C(O)C1O)C3 (some centres undefined)
inactive: activation [1] -5.25% | Potency [2] | Potency [3] | Potency [4]

CC(C)(C)c1ccc(/C=C/C(=O)Nc2ccc3c(c2)OCCO3)cc1
inactive: activation [1] -15.3% | Potency [2] | Potency [3] | Potency [4]

CNC(=O)[C@H]1O[C@@H](n2cnc3c(NCc4cccc(I)c4)ncnc32)[C@H](O)[C@@H]1O
inactive: activation [1] -36.7% | Potency [2] | Potency [3] | Potency [4]

COc1ccc(CCn2nnnc2C2(c3ccc(C)cc3)CC2)cc1
inactive: activation [1] -20.3% | Potency [2] | Potency [3] | Potency [4]

N[C@H](CCCP(=O)(O)O)C(=O)O
inactive: activation [1] -16.6% | Potency [2] | Potency [3] | Potency [4]

O=C(O)C1CN(CCCP(=O)(O)O)CCN1 (centres undefined)
inactive: activation [1] -32.5% | Potency [2] | Potency [3] | Potency [4]

Cn1c(=O)c2[nH]c(-c3ccccc3)nc2n(C)c1=O
inactive: activation [1] -37% | Potency [2] | Potency [3] | Potency [4]

Nc1nc(SCc2ccc([N+](=O)[O-])cc2)c2ncn([C@@H]3O[C@H](CO)[C@@H](O)[C@H]3O)c2n1
inactive: activation [1] -3.28% | Potency [2] | Potency [3] | Potency [4]

COC(=O)c1c(C)[nH]c(C)c1C(=O)c1ccccc1Cc1ccccc1
inactive: activation [1] -23.2% | Potency [2] | Potency [3] | Potency [4]

OC[C@H]1O[C@@H](n2cnc3c(NC4CCCC4)ncnc32)[C@H](O)[C@@H]1O
inactive: activation [1] -30.9% | Potency [2] | Potency [3] | Potency [4]

CC(C)(CO)Cc1cc(C(C)(C)C)c(O)c(C(C)(C)C)c1
inactive: activation [1] -20% | Potency [2] | Potency [3] | Potency [4]

N[C@H](CO)C(=O)O
inactive: activation [1] 9.85% | Potency [2] | Potency [3] | Potency [4]

CC(C)(C=O)Cc1cc(C(C)(C)C)c(O)c(C(C)(C)C)c1
inactive: activation [1] -15.2% | Potency [2] | Potency [3] | Potency [4]

O=[N+]([O-])c1cccc2c(Br)[nH]nc12
inactive: activation [1] -55.3% | Potency [2] | Potency [3] | Potency [4]

C[C@]12C=CC(=O)C=C1CC[C@H]1[C@@H]3C[C@@H](O)[C@](O)(C(=O)CO)[C@@]3(C)C[C@H](O)[C@@]12F
inactive: activation [1] 10.9% and -4.1% | Potency [2] | Potency [3] | Potency [4]

CCCCCCCCCCCCCCCC(=O)OC(CC(=O)O)C[N+](C)(C)C (centres undefined)
inactive: activation [1] -11.1% | Potency [2] | Potency [3] | Potency [4]

CC(C)(NS(=O)(=O)c1ccc(Oc2ccc(F)cc2)cc1)C(=O)NO
inactive: activation [1] -8.16% | Potency [2] | Potency [3] | Potency [4]

NCCNS(=O)(=O)c1cccc2c(Cl)cccc12
inactive: activation [1] -38% | Potency [2] | Potency [3] | Potency [4]

CC(=O)O[C@H]1C[C@@H]2CC[C@@H]3[C@H](CC[C@@]4(C)[C@H]3C[C@H]([N+]3(C)CCCCC3)[C@@H]4OC(C)=O)[C@@]2(C)C[C@@H]1[N+]1(C)CCCCC1
inactive: activation [1] -16.6% | Potency [2] | Potency [3] | Potency [4]

CCCC1O[C@@H]2C[C@H]3[C@@H]4CCC5=CC(=O)C=C[C@]5(C)[C@H]4[C@@H](O)C[C@]3(C)[C@]2(C(=O)CO)O1 (some centres undefined)
inactive: activation [1] -22.8% | Potency [2] | Potency [3] | Potency [4]

CC1CCN=C(N)S1 (centres undefined)
inactive: activation [1] -24.3% | Potency [2] | Potency [3] | Potency [4]

CCN(CC)CCCCCCCCOC(=O)c1cc(OC)c(OC)c(OC)c1
inactive: activation [1] -40.3% | Potency [2] | Potency [3] | Potency [4]

C[C@@]1(C2CCCC2)Cc2cc(OCC(=O)O)c(Cl)c(Cl)c2C1=O
inactive: activation [1] 4.66% | Potency [2] | Potency [3] | Potency [4]

N=C(N)c1ccccc1
inactive: activation [1] -12.8% | Potency [2] | Potency [3] | Potency [4]

C[C@]12CCC(=O)C=C1CC[C@@H]1[C@@H]2C(=O)C[C@@]2(C)[C@H]1CC[C@]2(O)C(=O)CO
inactive: activation [1] 0.837% and -9.81% | Potency [2] | Potency [3] | Potency [4]

O=C(O)[C@H]1NCCC[C@H]1C(=O)O
inactive: activation [1] -3.88% | Potency [2] | Potency [3] | Potency [4]

CCn1ccnc1CC1COc2ccccc2O1 (centres undefined)
inactive: activation [1] -21.8% and 27.7% | Potency [2] | Potency [3] | Potency [4]

CC(C)(C)NC[C@H](O)COc1nsnc1N1CCOCC1
inactive: activation [1] -9.94% | Potency [2] | Potency [3] | Potency [4]

C[N+](C)(C)CCCCCCCCCC[N+](C)(C)C
inactive: activation [1] -20.9% and 13% | Potency [2] | Potency [3] | Potency [4]

From PubChem BioAssay (NCATS)
